Data taken from a collection of fitness landscapes (doi:10.1038/s41467-024-54723-y).
Over roughly 18,000 sequences, “TetR repression strength (sort-seq, GFP reporter)” has its median near 0.23; the highest 2% begin near 0.68. The sample as a whole holds a higher share of the highest values than the screen did.

The sequences below were run against TetR (class B, Tn10) (UniProt P04483) (assay: TetR repression strength (sort-seq, GFP reporter) (relative to tetO2 = 1); higher = stronger repression). Conditions: E. coli.
Chain of TetR (class B, Tn10) (P04483 whole entry): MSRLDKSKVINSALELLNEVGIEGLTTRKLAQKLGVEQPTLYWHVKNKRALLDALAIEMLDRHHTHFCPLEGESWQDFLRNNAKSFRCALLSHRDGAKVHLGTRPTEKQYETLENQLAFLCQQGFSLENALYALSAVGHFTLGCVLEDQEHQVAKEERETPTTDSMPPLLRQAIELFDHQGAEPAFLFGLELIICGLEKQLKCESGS
Procedure, shortened: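 Three independent transformations of E. coli SIG10-MAX were made with a low-copy plasmid library randomizing eight operator positions between a constitutive promoter and sfGFP, with constitutive TetR. Following 5 h at 37 °C in LB plus 50 µg/mL chloramphenicol, 10^6 cells went through FACS into 13 fluorescence bins, and each bin was sequenced by Illumina. Repression strength was defined as the top bin index plus one minus the read-weighted mean bin, divided by the unaltered operator's value. Averages included only members reaching ≥30 reads in all replicates with a CV ≤0.5.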
Work on TCCCTATAAGTTATAGAGA yielded a TetR repression strength of 0.651. Sequence TCCCGGGAAGTCCGCGAGA has a TetR repression strength of 0.144. TCCCTAGAAGTTTAAGAGA was tested, and the TetR repression strength was 0.0122. Work on TCCCAGTCAGTTGAAGAGA yielded a TetR repression strength of 0.858. With TCCCAATCAGTGTAAGAGA the TetR repression strength was 0.74. TCCCGGACAGTTGGTGAGA showed a TetR repression strength of 0.421. TCCCGGTGAGTCAAAGAGA gave a TetR repression strength of 0.338. TCCCAATCAGTTATCGAGA showed a TetR repression strength of 0.468. TCCCTCTAAGTGTCCGAGA showed a TetR repression strength of 0.512. In the case of TCCCCCCAAGTTGATGAGA, the TetR repression strength was 0.369. Sequence TCCCCGCAAGTCTAGGAGA has a TetR repression strength of 0.739. TCCCGCGTAGTTACCGAGA showed a TetR repression strength of 0.161. TCCCGGGAAGTGTGTGAGA was tested, and the TetR repression strength was 0.177. For TCCCTGAAAGTCACGGAGA, the TetR repression strength was 0.337. TCCCGTCGAGTGTTCGAGA gave a TetR repression strength of 0.218. In the case of TCCCTAGTAGTGCTTGAGA, the TetR repression strength was 0.594. TCCCCAGGAGTCGGCGAGA was tested, and the TetR repression strength was 0.237. TCCCACTTAGTGACAGAGA was tested, and the TetR repression strength was 0.396. For TCCCGACCAGTGACAGAGA, the TetR repression strength was 0.644. TCCCGCCTAGTAGGCGAGA showed a TetR repression strength of 0.391. TCCCAGGCAGTTGAGGAGA showed a TetR repression strength of 0.216. TCCCGAGGAGTTAAGGAGA gave a TetR repression strength of 0.295. In the case of TCCCAAAAAGTTCCGGAGA, the TetR repression strength was 0.0327. In the case of TCCCGGTGAGTATCAGAGA, the TetR repression strength was 0.188. With TCCCTATCAGTCCCGGAGA the TetR repression strength was 0.4. In the case of TCCCCCTAAGTTATAGAGA, the TetR repression strength was 0.525. Work on TCCCGGGAAGTATTCGAGA yielded a TetR repression strength of 0.391. Work on TCCCACCGAGTTTTTGAGA yielded a TetR repression strength of 0.46. In the case of TCCCTGTTAGTTTGAGAGA, the TetR repression strength was 0.856. Work on TCCCGACGAGTACATGAGA yielded a TetR repression strength of 0.629. TCCCTACTAGTAGTAGAGA showed a TetR repression strength of 0.389. For TCCCTGCAAGTTGATGAGA, the TetR repression strength was 0.246. TCCCAGCTAGTGACCGAGA was tested, and the TetR repression strength was 0.694. TCCCTTTAAGTGCTGGAGA was tested, and the TetR repression strength was 0.3. With TCCCGGATAGTGATCGAGA the TetR repression strength was 0.33. With TCCCCTGCAGTGGCTGAGA the TetR repression strength was 0.205. TCCCGTGCAGTCGTCGAGA gave a TetR repression strength of 0.216. Sequence TCCCTTTGAGTTTTTGAGA has a TetR repression strength of 0.506. TCCCCGGGAGTATCAGAGA gave a TetR repression strength of 0.332. TCCCTAGAAGTCCTAGAGA gave a TetR repression strength of 0.0793. For TCCCTTTGAGTATGGGAGA, the TetR repression strength was 0.0551. TCCCTCAGAGTGTTAGAGA showed a TetR repression strength of 0.248. Work on TCCCCATTAGTATTCGAGA yielded a TetR repression strength of 0.24. Work on TCCCGTGCAGTAAACGAGA yielded a TetR repression strength of 0.326. For TCCCACCCAGTGGTAGAGA, the TetR repression strength was 0.357. For TCCCACATAGTAAGTGAGA, the TetR repression strength was 0.207. With TCCCGTTGAGTGTTGGAGA the TetR repression strength was 1.1. Work on TCCCCCACAGTGAGGGAGA yielded a TetR repression strength of 0.311. TCCCACTAAGTGATAGAGA gave a TetR repression strength of 0.427. For TCCCTCGGAGTGTGCGAGA, the TetR repression strength was 0.09. Sequence TCCCGCTTAGTTAGGGAGA has a TetR repression strength of 1.02. For TCCCTAGTAGTGATCGAGA, the TetR repression strength was 0.37. With TCCCATTGAGTTCCGGAGA the TetR repression strength was 0.115. Work on TCCCCGGGAGTGTGGGAGA yielded a TetR repression strength of 0.207. For TCCCGGTCAGTGATCGAGA, the TetR repression strength was 0.684. Work on TCCCAATCAGTCCGCGAGA yielded a TetR repression strength of 0.295. Sequence TCCCTACCAGTGATCGAGA has a TetR repression strength of 0.593. TCCCTGTGAGTTCGAGAGA showed a TetR repression strength of 0.719. With TCCCTATCAGTGGGGGAGA the TetR repression strength was 0.378. Work on TCCCAGGCAGTCGGTGAGA yielded a TetR repression strength of 0.213. Sequence TCCCTTCTAGTTGCTGAGA has a TetR repression strength of 0.73. In the case of TCCCGTCTAGTTAAGGAGA, the TetR repression strength was 0.811. For TCCCCTAGAGTCCTGGAGA, the TetR repression strength was 0.952. TCCCACGGAGTCGCGGAGA showed a TetR repression strength of 0.172. Work on TCCCGGGTAGTTCGGGAGA yielded a TetR repression strength of 0.723. For TCCCTTGAAGTTACCGAGA, the TetR repression strength was 0.844. Sequence TCCCGATAAGTAGAAGAGA has a TetR repression strength of 0.585. Sequence TCCCGCAGAGTGTAGGAGA has a TetR repression strength of 0.191. In the case of TCCCAAGTAGTTGGTGAGA, the TetR repression strength was 0.774. Work on TCCCCCCCAGTCGATGAGA yielded a TetR repression strength of 0.409. TCCCACGGAGTCGGCGAGA gave a TetR repression strength of 0.148. TCCCTTCTAGTTACTGAGA was tested, and the TetR repression strength was 0.464. With TCCCAACTAGTCGAAGAGA the TetR repression strength was 0.267. TCCCGGGGAGTTGTGGAGA showed a TetR repression strength of 0.215. Work on TCCCTATGAGTTCCAGAGA yielded a TetR repression strength of 1.01. TCCCTATCAGTGGGCGAGA was tested, and the TetR repression strength was 0.541. TCCCTATCAGTCAAAGAGA showed a TetR repression strength of 0.636. With TCCCTATCAGTTACAGAGA the TetR repression strength was 0.707. For TCCCTTGCAGTCAATGAGA, the TetR repression strength was 0.251. TCCCGTTGAGTTTCTGAGA gave a TetR repression strength of 0.744. TCCCTTATAGTGCCTGAGA was tested, and the TetR repression strength was 0.162. TCCCAGCGAGTCCAGGAGA showed a TetR repression strength of 0.27. For TCCCAAGCAGTGATAGAGA, the TetR repression strength was 0.505. TCCCGGGTAGTTAATGAGA was tested, and the TetR repression strength was 1. With TCCCGGTCAGTGAAAGAGA the TetR repression strength was 0.692. TCCCTGTGAGTCGCAGAGA gave a TetR repression strength of 0.172. TCCCTTGTAGTATGTGAGA was tested, and the TetR repression strength was 0.133. With TCCCGTGCAGTGCTTGAGA the TetR repression strength was 0.207. TCCCTACAAGTCATCGAGA gave a TetR repression strength of 0.309. TCCCTAGTAGTGTGGGAGA showed a TetR repression strength of 0.216. Sequence TCCCATGTAGTATGCGAGA has a TetR repression strength of 0.327. TCCCGGGGAGTGGCTGAGA gave a TetR repression strength of 0.301. Work on TCCCTTAGAGTGAGGGAGA yielded a TetR repression strength of 0.0732. Sequence TCCCTATTAGTTGGGGAGA has a TetR repression strength of 0.483. TCCCGACTAGTTCGCGAGA showed a TetR repression strength of 0.367. Work on TCCCAACTAGTCGTCGAGA yielded a TetR repression strength of 0.214. TCCCTGATAGTGATCGAGA was tested, and the TetR repression strength was 0.362. In the case of TCCCTTGAAGTGGGTGAGA, the TetR repression strength was 0.165. For TCCCCGACAGTGACTGAGA, the TetR repression strength was 0.207. In the case of TCCCGAGAAGTGCAGGAGA, the TetR repression strength was 0.173. For TCCCGTTAAGTTTCTGAGA, the TetR repression strength was 0.302. TCCCATTTAGTCGCGGAGA was tested, and the TetR repression strength was 0.755. Work on TCCCCTAGAGTGCGCGAGA yielded a TetR repression strength of 0.901. For TCCCGCGGAGTTAGGGAGA, the TetR repression strength was 0.207. For TCCCTGCTAGTGGTGGAGA, the TetR repression strength was 0.404. Sequence TCCCTGTGAGTCTCAGAGA has a TetR repression strength of 0.365. TCCCCGGAAGTCTAGGAGA gave a TetR repression strength of 0.113. For TCCCGCCGAGTCGTCGAGA, the TetR repression strength was 1.24. TCCCCGAAAGTGGTTGAGA showed a TetR repression strength of 0.272. Sequence TCCCGATGAGTTAGAGAGA has a TetR repression strength of 0.749. Sequence TCCCAATGAGTTCGTGAGA has a TetR repression strength of 0. Work on TCCCGAGCAGTTGGTGAGA yielded a TetR repression strength of 0.317. In the case of TCCCCTTCAGTACGAGAGA, the TetR repression strength was 0.251. Work on TCCCGCTAAGTGCTAGAGA yielded a TetR repression strength of 0.36. Work on TCCCCTCCAGTTCTGGAGA yielded a TetR repression strength of 0.342. TCCCTGTGAGTGATAGAGA was tested, and the TetR repression strength was 0.456. Work on TCCCTATCAGTGTTTGAGA yielded a TetR repression strength of 0.767. In the case of TCCCACAGAGTAATGGAGA, the TetR repression strength was 0.108. In the case of TCCCTGTGAGTCGCGGAGA, the TetR repression strength was 0.327. TCCCTCCCAGTCTAGGAGA showed a TetR repression strength of 0.263. TCCCAAGGAGTAGGAGAGA gave a TetR repression strength of 0.119. TCCCGAGCAGTGATGGAGA was tested, and the TetR repression strength was 0.371. TCCCAGACAGTACTCGAGA was tested, and the TetR repression strength was 0.444. In the case of TCCCAATGAGTTCAGGAGA, the TetR repression strength was 0.243. In the case of TCCCTGTAAGTTGACGAGA, the TetR repression strength was 0.1. Sequence TCCCTAGAAGTACTAGAGA has a TetR repression strength of 0.152. Sequence TCCCCATAAGTACAAGAGA has a TetR repression strength of 0.446. TCCCCTGGAGTCGTGGAGA gave a TetR repression strength of 0.258. For TCCCTATGAGTTCGAGAGA, the TetR repression strength was 0.195. In the case of TCCCGTCTAGTACTCGAGA, the TetR repression strength was 0.262. With TCCCTTTCAGTTTCAGAGA the TetR repression strength was 0.206. Work on TCCCGGTAAGTGGGTGAGA yielded a TetR repression strength of 0.141. Sequence TCCCGTCGAGTGTCAGAGA has a TetR repression strength of 0.263. TCCCAGTCAGTGAAAGAGA showed a TetR repression strength of 0.62.
